# From PubChem BioAssay
# An excerpt weighted towards active compounds, which were near 1.5% of everything screened.
# Bcl-xL primary = Bcl-xL (human) inhibition. Q07817. GST-Bcl-xL / FITC-Bim BH3 peptide fluorescence polarization. inhibition, % at 10.9 µM. 320,000 compounds, 0.7% hits. AID 2129;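 active means inhibition above the mean of all tested compounds plus 3 SD, cutoff set per campaign, cut at about 30% in these data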;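 further: inhibitors lower millipolarization by displacing the labeled peptide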
# MEX-5 binding = C. elegans MEX-5 TCR-2 RNA binding activity; Q9XUB2; MEX-5/FITC-TCR2 RNA binding, fluorescence polarization; stronger effect = lower value; activity score (negative = inhibition of binding), % at 10 µM; 300,000 compounds, 0.38% hits;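 active means inhibition past about -25% in most replicates, and total fluorescence under double the plate's negative control median, limit read from the data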
# GLD-1 TGE inh = GLD-1-TGE RNA interaction inhibition (C. elegans). Q17339. purified GLD-1 + fluorescein TGE RNA, fluorescence polarization. inhibition, % at 5.96 µM. 320,000 compounds, 0.44% hits. AID 2280;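 active means percent inhibition above a per-plate cutoff, the plate mean of test compounds plus 3 SD, cut at about 30% in these data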
# MCL1-BIM inh = disrupts human MCL1 binding to BIM-BH3 peptide; Q07820; GST-MCL1 / FITC-Bim-BH3 fluorescence polarization; inhibition, % at 10.9 µM; 320,000 compounds, 0.68% hits; AID 2057;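 active means inhibition above the mean inhibition of all tested compounds plus 3 SD, set per campaign, cut at about 40% in these data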;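 further: higher means more loss of mP so more displacement of Bim peptide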
# Target sequence (Q07820 whole entry, looked up): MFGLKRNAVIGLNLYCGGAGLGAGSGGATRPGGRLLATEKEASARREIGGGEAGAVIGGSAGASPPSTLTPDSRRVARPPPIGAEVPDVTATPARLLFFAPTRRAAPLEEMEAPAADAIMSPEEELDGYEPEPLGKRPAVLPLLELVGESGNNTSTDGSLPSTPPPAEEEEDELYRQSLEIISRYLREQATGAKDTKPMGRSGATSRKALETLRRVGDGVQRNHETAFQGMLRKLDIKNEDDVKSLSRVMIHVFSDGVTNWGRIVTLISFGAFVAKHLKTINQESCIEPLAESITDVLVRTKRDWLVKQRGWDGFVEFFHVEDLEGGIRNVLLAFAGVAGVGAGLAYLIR
# EBV gp42 inh = EBV gp42 inhibition; Q1HVG2; 220,000 compounds, 0.42% hits; inhibition, % (tested at 21.74 µM); Fluorescence polarization binding assay, mP read-out; AID 1085; in the data active means inhibition above about 50%
# Target sequence (Q1HVG2 whole entry, looked up): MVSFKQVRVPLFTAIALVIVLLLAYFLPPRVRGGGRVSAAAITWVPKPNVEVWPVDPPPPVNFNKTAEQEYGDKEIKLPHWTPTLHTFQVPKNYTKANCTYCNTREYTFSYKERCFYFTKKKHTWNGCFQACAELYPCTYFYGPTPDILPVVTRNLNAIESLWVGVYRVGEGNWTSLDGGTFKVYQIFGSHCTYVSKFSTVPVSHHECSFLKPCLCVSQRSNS
# eLon inh = inhibitors of E. coli Lon protease; P0A9M0; purified E. coli Lon protease, fluorescence polarization; inhibition, % at 7.94 µM; 360,000 compounds, 0.42% hits; AID 602123; in the data active means inhibition above about 13%, passing the limit was not always enough
# Numbers stand for hits; 0 = inactive; ? = inconclusive; - = not tested or not shown; + = active, no number.
SMILES,Bcl-xL primary,MEX-5 binding,GLD-1 TGE inh,MCL1-BIM inh,EBV gp42 inh,eLon inh
O=C1NC(=S)S/C1=C\c1ccc(SCc2ccco2)o1,66,-,0,75,0,0
CCC(C)(C(=O)NC1CCCCC1)N(C)C(=O)c1ccccn1 (centres undefined),52,0,0,0,0,0
Cn1c(C(O)C(O)c2ccccc2)nc2ccccc21 (centres undefined),0,0,0,0,0,0
CCc1cc2c(=O)c(-c3nc4ccccc4n3C)c(C)oc2c(CN(CC)CC)c1O,0,0,0,0,0,0
Cn1c(NC(=O)c2ccccc2C(F)(F)F)cc(=O)n(C)c1=O,0,0,162,0,0,0
Cc1ccc(Cl)c2c(N=Nc3ccccc3)c(O)[nH]c12,-,-43,-,-,-,0
CCCCn1c(-c2cccc(Br)c2)nc2cc3[nH]c(=O)c(C(C)C)nc3cc21,31,0,0,0,-,0
COc1ccc(NC(C)=O)cc1S(=O)(=O)N1CCn2cccc2C1C (centres undefined),0,-,0,0,-,0
Nc1nc2nonc2nc1N1CCCCC1,34,0,0,0,0,0
CCOC(=O)c1oc2cc(OCC(=O)OC)ccc2c(=O)c1-c1ccc(OC)c(OC)c1,0,0,0,0,51,0
NC(=O)c1nsc(C(=O)N(Cc2cccnc2)C(C(=O)NCc2ccc(F)cc2)c2ccc(F)cc2)c1N (centres undefined),0,0,0,0,-,0
COC(=O)C1=C(C)NC(C)=C(C(=O)OCC2CCCO2)C1c1ccc(Cl)c([N+](=O)[O-])c1 (centres undefined),0,0,0,0,-,0
Nn1c(SCC(=O)N2CCOCC2)nnc1-c1cccnc1,0,-,0,0,-,0
CN(C)S(=O)(=O)c1ccc(NC(=O)CCNC(=O)c2ccc([N+](=O)[O-])cc2)cc1,0,0,0,0,0,0
O=C(NCc1cccc(F)c1)c1cccc2c1C(=O)c1ccc(N3CCOCC3)cc1S2(=O)=O,-,-,0,-,-,0
COC(=O)c1ccc(N/N=C/c2cc([N+](=O)[O-])cc(OC)c2O)cc1,36,0,0,0,0,0
O=C(O)/C=C/C(=O)Nc1ccc(N2CCOCC2)nc1N1CCOCC1,39,0,0,0,0,0
CC(C)c1ccc(C2CC(=O)N3CN(C)CSC3=C2C#N)cc1 (centres undefined),0,0,0,0,0,0
Cc1cc(NS(=O)(=O)c2ccc(NC(=O)c3cc4cc(Br)ccc4oc3=O)cc2)no1,0,0,0,0,101,0
CN1C(C)(C)CC(NC(=O)c2ccco2)CC1(C)C,0,0,0,0,-,0
Cc1[nH][nH]c(=O)c1C(c1ccc(-c2cccc(C(=O)O)c2)o1)c1c(C)[nH][nH]c1=O,0,-52,0,0,0,0
Cc1ccccc1-n1c(SCc2c(C)noc2C)nnc1-c1ccncc1,0,0,0,0,0,0
CCCCN(C)C1=CC2=CC(=C(C#N)C#N)CCC2CC1 (centres undefined),39,?,0,0,0,0
O=C(OCC(=O)N1N=C(c2ccc(Cl)cc2)CC1c1ccco1)c1cncc(Br)c1 (centres undefined),-,-,0,-,-,0
COc1cc(N2CCCC2)c(OC)cc1/C=C(/C#N)c1cccc(F)c1,0,0,0,0,108,0
SMILES,Bcl-xL primary,MEX-5 binding,GLD-1 TGE inh,MCL1-BIM inh,EBV gp42 inh,eLon inh
O=C(NCC1CCCO1)c1nn2c(C(F)(F)F)cc(-c3ccco3)nc2c1Cl (centres undefined),0,0,0,0,-,0
O=C(CCc1nc2ccccc2c(=O)[nH]1)Nc1ccc(F)c([N+](=O)[O-])c1,30,0,0,0,0,0
O=[N+]([O-])c1ccccc1/C=C/C=N/Nc1ccc(S(=O)(=O)Nc2ccc(Cl)cc2)cc1[N+](=O)[O-],0,0,0,0,0,0
CCc1c(C(=O)NNC(=S)Nc2ccc(S(=O)(=O)Nc3ncccn3)cc2)csc1C,0,-48,0,0,-,0
O=[N+]([O-])c1ccc2[nH]c3nc4ccccc4nc3c2c1,0,0,0,0,0,0
CC(C)c1ccc(C2C(C#N)=C(N)N3C(=C2C#N)Sc2ccccc23)cc1 (centres undefined),0,-120,0,0,0,-
Cc1nc(NC(=O)COC(=O)c2ccc(CO)cc2)c(Cl)cc1Cl,-,-,0,-,-,0
CCN(CC)CCC(c1ccc(N(C)C)cc1)c1c(O)cc(OC)cc1OC (centres undefined),0,0,0,0,0,0
O=c1oc2cc(O)ccc2cc1-c1nc2c(s1)CCc1ccccc1-2,37,-,100,0,127,-
CC1CCC(C(C)C)C(OC(=O)CSc2nccc(=O)[nH]2)C1 (centres undefined),0,0,0,0,0,0
COC(=O)\C(C(C)=O)=C(/C=C/C=C/N(C)C)N(C)C,32,0,0,0,0,0
c1ccc(NC2=Nc3cccc4cccc2c34)cc1,0,0,0,0,0,0
CC(C)(C)OC(=O)N1CCC(C(=O)Nc2ccc(C(=O)NCc3ccccc3)cc2)CC1,-,-,-,-,-,0
N#CC(C#N)=C1C=C2C=C(N3CCCCC3)CCC2CC1 (centres undefined),35,-,0,0,0,-
COC(=O)c1ccccc1NC(=O)CCS(=O)(=O)c1ccc(Br)cc1,-,0,-,-,75,0
Cc1ccccc1C(=O)Nc1ccnn1C1CCN(C2CCSCC2)CC1,36,0,0,0,-,0
CC(C)C(c1nnnn1Cc1cccs1)N1CCN(C(=O)c2ccco2)CC1 (centres undefined),0,0,0,0,0,0
CCOc1c2ccc(C(=O)NCc3ccc4c(c3)OCO4)cc2nn1CCOC,0,0,0,0,0,0
CCCc1cc(=O)[nH]c(SCC(=O)N2CCCC2=O)n1,0,0,0,0,-,0
Cn1cc([N+](=O)[O-])c(C(=O)NC2CCCC2)n1,-,0,-,-,-,0
CN1C(=O)N(C)c2ccc(Br)c3cccc1c23,-,0,-,-,-,0
C=CCn1c(C)c(/C=C/c2cc[n+](C)cc2)c2ccccc21,0,?,74,0,-,0
O=C(c1ccco1)N1CCN(C(=O)c2cc(-c3ccccc3)nc3ccccc23)CC1,0,0,0,0,0,0
CC(=O)c1cccc(S(=O)(=O)N2CCn3cccc3C2C)c1 (centres undefined),33,-,0,40,-,0
CCNC(=S)N/N=C1\C(=O)c2cccc3cccc1c23,0,0,0,0,0,0
SMILES,Bcl-xL primary,MEX-5 binding,GLD-1 TGE inh,MCL1-BIM inh,EBV gp42 inh,eLon inh
COc1ccccc1C(=O)Nc1ccnn1C1CCN(C(C)CSC)CC1 (centres undefined),42,-26,0,45,-,0
COc1cccc(N2C(=O)[C@H]3C(C(=O)c4cnccn4)=NN[C@H]3C2=O)c1,37,0,0,0,0,0
O=C1SC(SCc2ccccc2)=N/C1=C\c1ccc(C(=O)O)cc1,0,-58,0,0,0,0
COc1nc(N/N=C/c2ccc(-c3cccc([N+](=O)[O-])c3)o2)nc(N2CCOCC2)n1,-,0,-,-,92,-
CCCc1cc(=O)n(-c2nc3ccccc3s2)[nH]1,0,-,0,0,69,0
CCOc1cc(-c2cc(-c3ccc(C)cc3)nc(N)c2C#N)ccc1O,30,0,0,0,0,0
O=C(NCCCn1ccnc1)c1ccc2c(c1)OCCO2,0,0,0,0,90,0
O=C(Cc1ccccc1)Nc1ccc(NC(=O)c2cccs2)cc1Cl,0,0,0,0,0,0
